# Paper PMC7862700, “An all-to-all approach to the identification of sequence-specific readers for epigenetic DNA modifications on cytosine”
# Tests used:
# Assay in all cases: DAPPL (digital affinity profiling via proximity ligation, sequencing); 10 mM Tris-HCl pH 7.5, 50 mM NaCl, 1 mM DTT, 4% glycerol, room temperature, 30 min; GST-TFs on glutathione beads, 16-mer random dsDNA library, 0.1% formaldehyde crosslink after washing; high values mean tight binding
# FLI1 = molecular target: T1, FLI1 (Homo sapiens, UniProt Q01543 1-452); details: protein: recombinant; tags: N-terminal GST; dsDNA, one strand shown
# T1 sequence: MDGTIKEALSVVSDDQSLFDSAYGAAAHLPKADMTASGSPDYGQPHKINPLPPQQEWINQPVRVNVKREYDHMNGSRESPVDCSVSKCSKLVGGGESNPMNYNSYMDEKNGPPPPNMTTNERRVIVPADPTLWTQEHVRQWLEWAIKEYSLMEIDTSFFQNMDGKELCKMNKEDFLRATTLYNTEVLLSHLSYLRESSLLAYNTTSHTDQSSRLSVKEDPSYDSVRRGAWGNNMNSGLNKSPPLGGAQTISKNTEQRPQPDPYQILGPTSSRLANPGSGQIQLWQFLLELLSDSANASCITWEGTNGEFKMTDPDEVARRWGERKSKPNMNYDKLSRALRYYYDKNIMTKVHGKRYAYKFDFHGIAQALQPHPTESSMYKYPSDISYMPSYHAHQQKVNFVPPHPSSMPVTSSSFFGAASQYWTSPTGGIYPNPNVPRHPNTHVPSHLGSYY
# Procedure, shortened: (§1)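 Sequencing on an Illumina NextSeq500 followed washing, crosslinking with 0.1% formaldehyde, proximity ligation (BsaI/T4 ligase, 1 h, 37 °C) and PCR amplification of pools that had been incubated for 30 min at room temperature with 200 nmole of a random double-stranded 16-mer DNA library in Tris/NaCl/DTT/glycerol buffer. Each pool held DNA-barcoded human transcription factors, expressed in yeast as GST fusions and captured on glutathione beads, plus a tag-only sample. Binding signal is a hexamer's read frequency for a factor divided by its frequency in the tag-only sample.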
# ELK1 = molecular target: T2, ELK1 (Homo sapiens, UniProt P19419 1-428); details: protein: recombinant; tags: N-terminal GST; dsDNA, one strand shown
# T2 sequence: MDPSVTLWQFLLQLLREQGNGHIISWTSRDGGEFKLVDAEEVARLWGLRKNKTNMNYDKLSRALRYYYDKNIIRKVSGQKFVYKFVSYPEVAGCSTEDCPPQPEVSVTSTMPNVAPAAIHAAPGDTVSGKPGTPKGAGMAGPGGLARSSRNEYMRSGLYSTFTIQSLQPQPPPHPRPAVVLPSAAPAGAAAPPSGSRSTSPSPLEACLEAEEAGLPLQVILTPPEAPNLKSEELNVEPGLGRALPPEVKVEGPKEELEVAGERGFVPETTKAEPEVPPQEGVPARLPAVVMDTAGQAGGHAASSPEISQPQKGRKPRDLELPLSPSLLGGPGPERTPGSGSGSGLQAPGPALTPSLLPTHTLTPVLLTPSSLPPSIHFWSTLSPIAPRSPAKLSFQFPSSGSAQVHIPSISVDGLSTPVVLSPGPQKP
# Procedure, shortened: as §1
# GABPA = molecular target: T3, GABPA (Homo sapiens, UniProt Q06546 1-454); details: protein: recombinant; tags: N-terminal GST; dsDNA, one strand shown
# T3 sequence: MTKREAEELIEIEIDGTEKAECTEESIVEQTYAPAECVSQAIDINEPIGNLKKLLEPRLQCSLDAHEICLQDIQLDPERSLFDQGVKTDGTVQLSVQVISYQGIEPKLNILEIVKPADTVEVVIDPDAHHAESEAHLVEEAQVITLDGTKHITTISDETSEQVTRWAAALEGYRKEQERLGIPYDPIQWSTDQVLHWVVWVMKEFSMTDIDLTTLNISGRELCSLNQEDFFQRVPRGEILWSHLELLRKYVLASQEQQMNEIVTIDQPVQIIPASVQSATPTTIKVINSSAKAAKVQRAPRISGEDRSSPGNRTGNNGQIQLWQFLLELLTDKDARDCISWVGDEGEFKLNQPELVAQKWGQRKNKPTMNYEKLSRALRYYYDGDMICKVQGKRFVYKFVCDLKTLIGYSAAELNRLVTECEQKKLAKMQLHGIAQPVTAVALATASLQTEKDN
# Procedure, shortened: as §1
# ERG = molecular target: T4, ERG (Homo sapiens, UniProt P11308 1-479); details: protein: recombinant; tags: N-terminal GST; dsDNA, one strand shown
# T4 sequence: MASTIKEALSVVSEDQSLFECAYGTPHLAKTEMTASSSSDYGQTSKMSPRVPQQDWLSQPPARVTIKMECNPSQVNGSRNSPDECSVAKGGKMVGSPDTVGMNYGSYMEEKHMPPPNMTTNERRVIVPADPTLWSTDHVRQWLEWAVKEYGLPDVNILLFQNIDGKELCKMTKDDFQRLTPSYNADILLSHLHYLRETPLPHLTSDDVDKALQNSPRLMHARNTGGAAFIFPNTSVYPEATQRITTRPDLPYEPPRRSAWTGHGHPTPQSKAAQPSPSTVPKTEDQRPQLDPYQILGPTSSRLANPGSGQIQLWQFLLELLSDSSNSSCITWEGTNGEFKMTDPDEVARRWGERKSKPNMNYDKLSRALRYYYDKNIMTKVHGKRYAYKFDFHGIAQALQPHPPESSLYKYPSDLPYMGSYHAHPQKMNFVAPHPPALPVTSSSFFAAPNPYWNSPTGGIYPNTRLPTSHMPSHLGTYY
# Procedure, shortened: as §1
# ELF1 = ELF1 (Homo sapiens, UniProt P32519 1-619); details: protein: recombinant; tags: N-terminal GST; dsDNA, one strand shown
# Chain of ELF1 (P32519 whole entry): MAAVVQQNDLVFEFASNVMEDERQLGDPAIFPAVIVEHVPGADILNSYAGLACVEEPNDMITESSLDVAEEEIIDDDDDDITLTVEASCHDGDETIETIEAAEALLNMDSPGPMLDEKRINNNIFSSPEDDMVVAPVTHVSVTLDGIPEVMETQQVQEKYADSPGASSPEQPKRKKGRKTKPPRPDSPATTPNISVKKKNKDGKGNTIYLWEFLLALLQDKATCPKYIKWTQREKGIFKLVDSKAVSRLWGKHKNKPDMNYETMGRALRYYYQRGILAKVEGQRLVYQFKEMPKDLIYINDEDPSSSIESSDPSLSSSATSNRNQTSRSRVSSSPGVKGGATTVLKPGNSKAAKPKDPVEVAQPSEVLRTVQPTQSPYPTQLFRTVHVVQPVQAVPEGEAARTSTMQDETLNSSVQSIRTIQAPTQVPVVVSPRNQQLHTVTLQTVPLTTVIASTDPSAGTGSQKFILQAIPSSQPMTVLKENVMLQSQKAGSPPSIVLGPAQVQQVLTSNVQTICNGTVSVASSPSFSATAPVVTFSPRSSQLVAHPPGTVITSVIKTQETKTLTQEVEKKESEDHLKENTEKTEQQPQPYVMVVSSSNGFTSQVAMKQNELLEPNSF
# Procedure, shortened: as §1
# EHF = molecular target: T5, EHF (Homo sapiens, UniProt Q9NZC4 1-300); details: protein: recombinant; tags: N-terminal GST; dsDNA, one strand shown
# T5 sequence: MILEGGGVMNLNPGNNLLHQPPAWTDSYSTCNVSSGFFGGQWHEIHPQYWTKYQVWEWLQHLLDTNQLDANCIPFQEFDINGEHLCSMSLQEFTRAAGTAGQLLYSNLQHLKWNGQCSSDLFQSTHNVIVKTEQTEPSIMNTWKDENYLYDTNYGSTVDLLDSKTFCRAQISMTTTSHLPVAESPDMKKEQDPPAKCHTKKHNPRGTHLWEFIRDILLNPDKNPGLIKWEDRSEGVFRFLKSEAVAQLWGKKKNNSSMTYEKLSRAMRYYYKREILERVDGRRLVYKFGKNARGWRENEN
# Procedure, shortened: as §1
# SPI1 = SPI1 (Homo sapiens, UniProt P17947 1-270); details: protein: recombinant; tags: N-terminal GST; dsDNA, one strand shown
# Procedure, shortened: as §1
# SPIB = SPIB (Homo sapiens, UniProt Q01892 1-262); details: protein: recombinant; tags: N-terminal GST; dsDNA, one strand shown
# Chain of SPIB (Q01892 whole entry): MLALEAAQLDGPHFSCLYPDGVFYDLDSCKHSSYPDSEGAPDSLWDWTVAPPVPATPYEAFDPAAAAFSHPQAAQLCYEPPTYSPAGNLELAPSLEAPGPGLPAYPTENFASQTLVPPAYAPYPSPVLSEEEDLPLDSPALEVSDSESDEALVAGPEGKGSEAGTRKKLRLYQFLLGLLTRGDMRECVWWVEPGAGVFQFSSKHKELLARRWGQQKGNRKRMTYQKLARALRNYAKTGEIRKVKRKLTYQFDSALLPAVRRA
# Procedure, shortened: as §1
# ELK3 = molecular target: T6, ELK3 (Homo sapiens, UniProt P41970 1-407); details: protein: recombinant; tags: N-terminal GST; dsDNA, one strand shown
# T6 sequence: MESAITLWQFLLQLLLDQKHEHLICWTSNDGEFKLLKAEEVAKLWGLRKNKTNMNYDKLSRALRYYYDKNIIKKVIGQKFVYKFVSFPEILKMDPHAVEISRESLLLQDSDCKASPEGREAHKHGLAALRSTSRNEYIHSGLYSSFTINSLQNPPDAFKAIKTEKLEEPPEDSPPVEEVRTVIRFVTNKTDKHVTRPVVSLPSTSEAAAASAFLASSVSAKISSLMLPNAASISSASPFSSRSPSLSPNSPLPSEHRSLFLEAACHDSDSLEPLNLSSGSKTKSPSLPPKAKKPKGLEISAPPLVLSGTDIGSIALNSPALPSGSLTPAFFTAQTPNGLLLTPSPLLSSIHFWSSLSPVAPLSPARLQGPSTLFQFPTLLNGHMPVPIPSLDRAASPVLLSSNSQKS
# Procedure, shortened: as §1
# FEV = molecular target: T7, FEV (Homo sapiens, UniProt Q99581 1-238); details: protein: recombinant; tags: N-terminal GST; dsDNA, one strand shown
# T7 sequence: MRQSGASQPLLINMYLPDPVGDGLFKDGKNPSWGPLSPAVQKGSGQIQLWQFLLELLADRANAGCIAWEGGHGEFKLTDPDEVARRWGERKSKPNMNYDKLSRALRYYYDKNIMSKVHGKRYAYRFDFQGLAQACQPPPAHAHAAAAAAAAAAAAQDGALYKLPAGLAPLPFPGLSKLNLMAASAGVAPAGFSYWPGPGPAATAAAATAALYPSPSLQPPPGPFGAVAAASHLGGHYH
# Procedure, shortened: as §1
# ETV5 = ETV5 (Homo sapiens, UniProt P41161 1-510); details: protein: recombinant; tags: N-terminal GST; dsDNA, one strand shown
# Chain of ETV5 (P41161 whole entry): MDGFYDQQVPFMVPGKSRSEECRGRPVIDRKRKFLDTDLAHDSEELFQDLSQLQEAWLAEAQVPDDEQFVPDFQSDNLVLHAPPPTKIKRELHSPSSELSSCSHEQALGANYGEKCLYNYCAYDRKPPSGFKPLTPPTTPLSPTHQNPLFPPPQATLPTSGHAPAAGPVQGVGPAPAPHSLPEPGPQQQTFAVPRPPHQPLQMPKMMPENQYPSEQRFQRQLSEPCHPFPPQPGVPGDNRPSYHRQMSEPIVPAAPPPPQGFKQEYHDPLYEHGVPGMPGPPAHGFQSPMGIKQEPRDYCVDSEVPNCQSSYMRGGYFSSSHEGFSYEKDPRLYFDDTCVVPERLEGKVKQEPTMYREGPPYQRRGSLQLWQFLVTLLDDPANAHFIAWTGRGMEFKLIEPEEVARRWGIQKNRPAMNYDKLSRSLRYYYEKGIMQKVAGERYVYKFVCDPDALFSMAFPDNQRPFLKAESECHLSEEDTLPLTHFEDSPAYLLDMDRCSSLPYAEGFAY
# Procedure, shortened: as §1
# HSF1 = HSF1 (Homo sapiens, UniProt Q00613 1-529); details: protein: recombinant; tags: N-terminal GST; chain copies: 3; dsDNA, one strand shown
# Chain of HSF1 (Q00613 whole entry): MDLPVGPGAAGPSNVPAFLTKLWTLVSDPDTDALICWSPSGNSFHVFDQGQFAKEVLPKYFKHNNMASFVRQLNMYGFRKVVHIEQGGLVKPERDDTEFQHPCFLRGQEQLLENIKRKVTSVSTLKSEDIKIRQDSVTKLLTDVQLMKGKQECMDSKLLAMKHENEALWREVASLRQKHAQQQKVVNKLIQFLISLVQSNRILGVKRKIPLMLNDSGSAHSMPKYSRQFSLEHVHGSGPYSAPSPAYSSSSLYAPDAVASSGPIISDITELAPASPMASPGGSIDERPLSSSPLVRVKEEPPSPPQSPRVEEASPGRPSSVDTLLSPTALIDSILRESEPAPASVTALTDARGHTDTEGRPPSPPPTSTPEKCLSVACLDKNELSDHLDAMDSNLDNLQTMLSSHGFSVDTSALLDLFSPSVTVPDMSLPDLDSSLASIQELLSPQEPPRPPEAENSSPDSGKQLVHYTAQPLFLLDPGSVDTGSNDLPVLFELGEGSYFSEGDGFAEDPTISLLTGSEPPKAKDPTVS
# Procedure, shortened: as §1
# SPIC = molecular target: T8, SPIC (Homo sapiens, UniProt Q8N5J4 1-248); details: protein: recombinant; tags: N-terminal GST; dsDNA, one strand shown
# T8 sequence: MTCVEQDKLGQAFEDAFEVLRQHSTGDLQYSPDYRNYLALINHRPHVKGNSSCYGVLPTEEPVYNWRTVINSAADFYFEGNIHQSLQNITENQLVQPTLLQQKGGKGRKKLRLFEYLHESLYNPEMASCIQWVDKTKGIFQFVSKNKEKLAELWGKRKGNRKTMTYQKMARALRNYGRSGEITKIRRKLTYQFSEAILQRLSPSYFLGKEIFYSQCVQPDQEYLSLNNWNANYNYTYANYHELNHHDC
# Procedure, shortened: as §1
# ELF4 = ELF4 (Homo sapiens, UniProt Q99607 1-663); details: protein: recombinant; tags: N-terminal GST; dsDNA, one strand shown
# Chain of ELF4 (Q99607 whole entry): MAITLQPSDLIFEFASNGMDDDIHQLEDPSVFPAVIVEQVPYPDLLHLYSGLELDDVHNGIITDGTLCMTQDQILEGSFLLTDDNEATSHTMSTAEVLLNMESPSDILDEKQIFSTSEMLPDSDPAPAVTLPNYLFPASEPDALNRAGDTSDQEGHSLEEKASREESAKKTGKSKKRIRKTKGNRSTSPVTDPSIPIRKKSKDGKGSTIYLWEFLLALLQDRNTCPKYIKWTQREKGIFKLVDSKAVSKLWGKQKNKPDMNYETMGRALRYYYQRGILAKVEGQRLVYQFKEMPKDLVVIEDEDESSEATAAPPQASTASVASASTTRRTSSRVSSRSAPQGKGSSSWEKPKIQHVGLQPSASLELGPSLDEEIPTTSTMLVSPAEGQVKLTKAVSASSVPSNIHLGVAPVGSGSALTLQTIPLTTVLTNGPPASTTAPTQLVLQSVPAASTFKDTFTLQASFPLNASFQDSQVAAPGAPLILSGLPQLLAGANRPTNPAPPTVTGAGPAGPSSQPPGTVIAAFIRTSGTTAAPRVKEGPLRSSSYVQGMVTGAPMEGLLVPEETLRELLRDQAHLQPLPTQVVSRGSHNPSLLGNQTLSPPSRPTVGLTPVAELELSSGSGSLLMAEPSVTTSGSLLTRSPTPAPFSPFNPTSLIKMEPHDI
# Procedure, shortened: as §1
# ELK4 = molecular target: T9, ELK4 (Homo sapiens, UniProt P28324-2 1-405); details: protein: recombinant; tags: N-terminal GST; dsDNA, one strand shown
# T9 sequence: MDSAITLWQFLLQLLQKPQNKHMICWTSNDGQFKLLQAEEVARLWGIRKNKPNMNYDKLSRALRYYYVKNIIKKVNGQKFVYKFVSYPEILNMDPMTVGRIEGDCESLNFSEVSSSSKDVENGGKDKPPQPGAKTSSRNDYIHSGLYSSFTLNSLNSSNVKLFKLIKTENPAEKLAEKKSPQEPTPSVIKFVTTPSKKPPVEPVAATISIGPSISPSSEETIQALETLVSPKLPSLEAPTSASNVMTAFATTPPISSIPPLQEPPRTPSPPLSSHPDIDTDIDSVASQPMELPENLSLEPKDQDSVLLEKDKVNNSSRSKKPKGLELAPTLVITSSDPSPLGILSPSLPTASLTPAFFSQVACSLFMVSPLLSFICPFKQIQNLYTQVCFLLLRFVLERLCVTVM
# Procedure, shortened: as §1
# ETV2 = molecular target: T10, ETV2 (Homo sapiens, UniProt O00321 1-342); details: protein: recombinant; tags: N-terminal GST; dsDNA, one strand shown
# T10 sequence: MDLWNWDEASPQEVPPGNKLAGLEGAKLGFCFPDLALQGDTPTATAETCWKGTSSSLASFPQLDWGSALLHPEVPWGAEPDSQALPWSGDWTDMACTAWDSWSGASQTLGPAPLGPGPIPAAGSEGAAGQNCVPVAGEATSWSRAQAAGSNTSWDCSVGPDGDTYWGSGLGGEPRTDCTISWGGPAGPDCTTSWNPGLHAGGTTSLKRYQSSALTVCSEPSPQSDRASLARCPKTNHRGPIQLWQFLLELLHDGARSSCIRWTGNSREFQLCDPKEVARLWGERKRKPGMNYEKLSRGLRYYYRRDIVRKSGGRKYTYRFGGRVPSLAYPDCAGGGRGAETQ
# Procedure, shortened: as §1
# ELF3 = molecular target: T11, ELF3 (Homo sapiens, UniProt P78545 1-371); details: protein: recombinant; tags: N-terminal GST; dsDNA, one strand shown
# T11 sequence: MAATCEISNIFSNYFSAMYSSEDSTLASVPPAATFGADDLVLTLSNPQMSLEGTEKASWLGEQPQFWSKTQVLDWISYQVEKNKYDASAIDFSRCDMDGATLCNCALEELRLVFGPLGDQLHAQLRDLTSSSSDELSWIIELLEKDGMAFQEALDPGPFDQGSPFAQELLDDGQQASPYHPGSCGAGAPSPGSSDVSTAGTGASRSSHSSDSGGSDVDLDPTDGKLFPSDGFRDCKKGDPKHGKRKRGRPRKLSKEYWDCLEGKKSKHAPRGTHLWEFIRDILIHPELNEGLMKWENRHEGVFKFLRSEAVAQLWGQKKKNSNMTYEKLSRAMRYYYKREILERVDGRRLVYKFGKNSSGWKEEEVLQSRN
# Procedure, shortened: as §1
# CRX = CRX (Homo sapiens, UniProt O43186 1-299); details: protein: recombinant; tags: N-terminal GST; dsDNA, one strand shown
# Chain of CRX (O43186 whole entry): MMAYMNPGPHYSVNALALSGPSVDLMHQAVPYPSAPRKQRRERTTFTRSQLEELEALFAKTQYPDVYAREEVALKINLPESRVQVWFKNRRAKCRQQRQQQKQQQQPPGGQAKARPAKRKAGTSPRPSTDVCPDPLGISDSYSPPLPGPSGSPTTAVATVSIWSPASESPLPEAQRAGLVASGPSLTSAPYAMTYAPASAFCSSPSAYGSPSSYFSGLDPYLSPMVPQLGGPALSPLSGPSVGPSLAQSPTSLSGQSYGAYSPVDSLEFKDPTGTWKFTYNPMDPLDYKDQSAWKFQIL
# Procedure, shortened: as §1
# ETV1 = ETV1 (Homo sapiens, UniProt P50549 1-477); details: protein: recombinant; tags: N-terminal GST; dsDNA, one strand shown
# Chain of ETV1 (P50549 whole entry): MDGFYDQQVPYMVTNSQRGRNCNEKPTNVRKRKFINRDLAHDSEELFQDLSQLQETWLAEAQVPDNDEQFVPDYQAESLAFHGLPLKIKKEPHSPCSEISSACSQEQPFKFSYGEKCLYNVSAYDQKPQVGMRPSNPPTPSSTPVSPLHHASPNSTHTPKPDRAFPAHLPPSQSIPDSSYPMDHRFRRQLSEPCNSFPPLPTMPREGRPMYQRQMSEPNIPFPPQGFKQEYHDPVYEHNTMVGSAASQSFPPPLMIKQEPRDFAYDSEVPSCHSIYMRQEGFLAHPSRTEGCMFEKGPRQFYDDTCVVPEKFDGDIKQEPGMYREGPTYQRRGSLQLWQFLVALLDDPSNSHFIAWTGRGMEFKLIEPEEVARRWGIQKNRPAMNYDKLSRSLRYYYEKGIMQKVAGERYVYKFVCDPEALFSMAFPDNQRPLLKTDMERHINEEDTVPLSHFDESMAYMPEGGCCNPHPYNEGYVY
# Procedure, shortened: as §1
sequence,measurement,setting,value
ATGAAT,binding signal,FLI1,"1.16 fold enrichment (6-mer frequency, TF over GST control)"
same,binding signal,ELK1,"1.16 fold enrichment (6-mer frequency, TF over GST control)"
same,binding signal,GABPA,"1.2 fold enrichment (6-mer frequency, TF over GST control)"
same,binding signal,ERG,"1.11 fold enrichment (6-mer frequency, TF over GST control)"
same,binding signal,ELF1,"1.07 fold enrichment (6-mer frequency, TF over GST control)"
same,binding signal,EHF,"1.14 fold enrichment (6-mer frequency, TF over GST control)"
same,binding signal,SPI1,"1.15 fold enrichment (6-mer frequency, TF over GST control)"
same,binding signal,SPIB,"1.23 fold enrichment (6-mer frequency, TF over GST control)"
same,binding signal,ELK3,"1.12 fold enrichment (6-mer frequency, TF over GST control)"
same,binding signal,FEV,"1.07 fold enrichment (6-mer frequency, TF over GST control)"
same,binding signal,ETV5,"1.1 fold enrichment (6-mer frequency, TF over GST control)"
same,binding signal,HSF1,"1.19 fold enrichment (6-mer frequency, TF over GST control)"
same,binding signal,SPIC,"1.31 fold enrichment (6-mer frequency, TF over GST control)"
same,binding signal,ELF4,"1.14 fold enrichment (6-mer frequency, TF over GST control)"
same,binding signal,ELK4,"1.13 fold enrichment (6-mer frequency, TF over GST control)"
same,binding signal,ETV2,"1.04 fold enrichment (6-mer frequency, TF over GST control)"
same,binding signal,ELF3,"1.08 fold enrichment (6-mer frequency, TF over GST control)"
same,binding signal,CRX,"1.2 fold enrichment (6-mer frequency, TF over GST control)"
same,binding signal,ETV1,"1.16 fold enrichment (6-mer frequency, TF over GST control)"
